Bioassay records: PubChem BioAssay, several laboratories
KKLEB tox: counter-screen for CF NF-kB inhibitors: cytotoxicity. KKLEB CF airway cells viability, ATPlite luminescence, overnight; active compounds read low; cells stimulated with P. aeruginosa culture filtrate. 360,000 compounds, 0.36% hits. AID 602141. activity change (cytotoxicity), % at 5 µM;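 active = corrected activity change at or below -50% at 5 µM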
Peg3 promoter: inhibitors of Peg3 promoter; inhibition, % at 20 µM; 360,000 compounds, 1.7% hits; HeLa PEG-Prom luciferase reporter, luminescence, overnight;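 active = inhibition of at least 50% at 20 µM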
Shn3 3UTR inh: reduces Shn3 3'UTR luciferase signal in osteoblasts; 360,000 compounds, 0.52% hits; inhibition, % at 12.5 µM; AID 588674; Clone20 osteoblast Shn3 3'UTR firefly luciferase, 24 h;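 active = mean inhibition of at least 75% with every replicate also reaching 75%; inconclusive = mean inhibition at least 75% but some replicate below; inactive = mean inhibition below 75%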;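 also: 0% = median of neutral control wells and 100% = pilot-screen positive control compound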
HIF-2a block: HIF-2a inhibition | 360,000 compounds, 0.72% hits | 786-0 RCC cells HIF-2a reporter, luciferase luminescence, overnight | inhibition, % at 18.8 µM | AID 624352;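 active = inhibition of the luminescence signal of 40% or more relative to plate controls, in a single-dose primary screen at 18.75 µM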
CF NFkB block: inhibitors of cystic fibrosis induced NF-kB; 360,000 compounds, 0.86% hits; KKLEB NF-kB-GFP reporter, PAF-induced, GFP fluorescence overnight; inhibition, % at 5 µM;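 active = at least 50% inhibition at 5 µM, scaled per plate between neutral and stimulator controls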;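 also: PAF is a Pseudomonas aeruginosa culture filtrate used as stimulus; plate controls were PAF-stimulated DMSO wells for no effect and unstimulated DMSO wells for full effect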
LMP1 NFkB inh: Epstein-Barr LMP1 NF-kappaB reporter inhibition | inhibition, % at 12.5 µM | LMP1-induced NF-kappaB luciferase reporter cells, luminescence | 350,000 compounds, 0.69% hits; in the data active = inhibition above about 41%; inconclusive = no clear call, values can overlap the other calls;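 also: 0% = neutral control wells and 100% = reference inhibitor control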
CF NFkB inh conf: confirmation of cystic fibrosis induced NF-kB inhibitors; KKLEB CF airway cells, PAF-induced NF-kB-GFP fluorescence, overnight; inhibition, % at 5 µM; shares compounds with CF NFkB block; 1,300 compounds, 64% hits; in the data active = inhibition above about 40%;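 also: stimulus PAF is a Pseudomonas aeruginosa filtrate and not platelet activating factor; plate controls were DMSO wells with stimulus for no effect and unstimulated DMSO wells for full effect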
Mdm2 MdmX conf: Mdm2/MdmX (human) interaction inhibition, confirmed; shares compounds with HIF-2a block; SaOS-2 split-luciferase Mdm2/MdmX complementation, luminescence; inhibition, % at 8 µM; 740 compounds, 99% hits;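 active = mean inhibition of the luminescence signal across two replicates at or above 26 percent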
Target sequence (O15151 whole entry, looked up): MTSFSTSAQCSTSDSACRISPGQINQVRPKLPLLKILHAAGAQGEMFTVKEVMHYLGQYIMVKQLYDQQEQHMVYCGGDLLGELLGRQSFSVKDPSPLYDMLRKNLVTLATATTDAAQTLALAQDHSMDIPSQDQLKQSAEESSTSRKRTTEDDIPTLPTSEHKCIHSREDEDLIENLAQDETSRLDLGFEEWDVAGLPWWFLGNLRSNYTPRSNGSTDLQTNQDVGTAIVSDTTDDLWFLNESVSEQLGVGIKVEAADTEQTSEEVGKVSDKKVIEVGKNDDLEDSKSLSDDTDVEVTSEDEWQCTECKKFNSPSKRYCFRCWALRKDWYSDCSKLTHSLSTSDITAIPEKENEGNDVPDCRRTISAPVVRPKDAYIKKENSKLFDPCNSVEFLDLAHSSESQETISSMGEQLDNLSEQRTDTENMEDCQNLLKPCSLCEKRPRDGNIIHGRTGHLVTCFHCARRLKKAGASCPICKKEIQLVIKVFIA
Target sequence (Q00987 whole entry, looked up): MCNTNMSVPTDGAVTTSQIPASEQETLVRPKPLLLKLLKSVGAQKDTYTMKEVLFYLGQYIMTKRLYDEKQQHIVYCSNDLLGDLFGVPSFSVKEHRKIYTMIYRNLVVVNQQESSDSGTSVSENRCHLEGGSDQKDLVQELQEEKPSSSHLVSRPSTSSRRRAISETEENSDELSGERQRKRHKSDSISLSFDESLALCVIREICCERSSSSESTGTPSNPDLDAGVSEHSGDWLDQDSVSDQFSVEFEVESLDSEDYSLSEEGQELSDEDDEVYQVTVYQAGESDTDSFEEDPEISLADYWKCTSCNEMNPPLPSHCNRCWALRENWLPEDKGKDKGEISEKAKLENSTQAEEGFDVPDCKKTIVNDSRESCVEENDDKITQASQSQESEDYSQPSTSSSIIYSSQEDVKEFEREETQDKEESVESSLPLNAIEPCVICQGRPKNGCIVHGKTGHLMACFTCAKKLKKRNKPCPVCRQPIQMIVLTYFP
HIF-2a inh conf: HIF-2a inhibition, single concentration confirmation. shares compounds with HIF-2a block. 1,800 compounds, 56% hits. inhibition, % at 18.8 µM. 786-0 RCC cells, HIF-2a luciferase reporter luminescence, overnight;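 active = mean inhibition across four replicates of at least 40 percent at the single tested concentration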
HIF-1a counter: HIF-1a inhibition counter-screen for HIF-2a hits; shares compounds with HIF-2a block; MiaPaCa-2 HIF-1a luciferase reporter, desferoxamine, overnight; inhibition, % at 18.8 µM; 1,800 compounds, 72% hits; AID 651589;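 active = mean inhibition of the reporter signal across four replicates at the single tested dose of 50% or more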
* hit, by the source's call; ? = inconclusive; . = no result given. Sampled rows, rich in hits. Any-hit rate of the full collection: about 2.9%.

SMILES	KKLEB tox	Peg3 promoter	Shn3 3UTR inh	HIF-2a block	CF NFkB block	LMP1 NFkB inh	CF NFkB inh conf	HIF-2a inh conf	HIF-1a counter	others
COc1ccccc1-c1nnc2sc(C3CCCCC3)nn12	5	7	12	-3	3	-4	.	.	.
CCOc1ccccc1NC(=O)c1nc(S(=O)(=O)Cc2ccccc2)ncc1Cl	-31	99*	96*	90*	80*	-30	94*	99*	104*
CC(=O)OC1CCC2(C)C(CCC3C4CC=C(C(C)=O)C4(C)OC(=O)CC32)C1 (stereo unspecified)	-14	111*	?	66*	96*	79*	101*	62*	105*
CC(=O)Oc1ccccc1C(=O)C=Cc1cccc([N+](=O)[O-])c1	-41	99*	56	89*	80*	18	-60	94*	103*
Cc1ccc(NC(=O)CN(C)C(=O)Cn2ncc(Cl)c(Cl)c2=O)cc1	-5	102*	71	97*	68*	88*	38	100*	106*
O=C(NC(=S)NNC(=O)c1cccs1)c1ccccc1	3	-20	3	-51	1	-3	.	.	.
CC(C)C(=O)N1CCN(c2ccc(NC(=O)c3ccc([N+](=O)[O-])o3)cc2Cl)CC1	-12	109*	96*	91*	69*	-37	24	80*	99*
N/C(=C\C(=O)c1cc(Cl)ccc1O)C(Cl)(Cl)Cl	5	29	40	25	54*	-6	-62	.	.	Mdm2 MdmX conf=103*
O=c1c(Cl)c(Cl)cnn1Cc1nnc(-c2ccccc2Br)o1	-25	106*	78	96*	84*	-107	45*	73*	106*	Mdm2 MdmX conf=101*
Cc1ccc(S(=O)(=O)N2CCN(C(=O)c3cccs3)CC2)c(C)c1	-5	13	-1	4	2	-3	.	.	.
C#CCN(C[C@@H]1[C@@H](OC(=O)NC2CCCC2)[C@@H](OC(=O)NC2CCCC2)Cn2c(=O)ccc(=O)n21)S(=O)(=O)c1ccc(C)cc1	-24	96*	94*	97*	64*	9	12	99*	108*
CCS(=O)(=O)c1ncc(Cl)c(C(=O)Nc2ccccc2OC)n1	-36	104*	97*	93*	85*	-19	96*	1	99*
O=C(N/N=C/c1ccc(N2CCOCC2)s1)c1ccc(O)cc1	6	-25	-13	-46	-19	-26	.	.	.
CC(CCc1ccccc1)NC(=O)CCC(=O)N1CCC(C(=O)O)CC1 (stereo unspecified)	-15	10	13	10	-10	2	.	.	.
Cc1cc(O)c(C(=O)/C=C/c2cccc([N+](=O)[O-])c2)c(=O)o1	-16	-1	.	-2	15	-6	.	.	.
O=[N+]([O-])c1cccc2cnccc12	-9	-6	26	10	6	-1	.	.	.
CCOC(=O)c1c(C)[nH]c(C(=O)OCC(=O)Nc2cc(C)nn2-c2ccccc2)c1C	-13	-3	14	0	27	12	.	.	.
O=C(c1ccc(S(=O)(=O)c2cccc(Cl)c2)c([N+](=O)[O-])c1)N1CCN(c2ccccn2)CC1	-45	53*	69	40*	86*	20	-74	25	85*	Mdm2 MdmX conf=96*
C#CCNC(=O)C1=C[C@@H](c2csc3ccccc23)C[C@@H](OCc2ccc(CO)cc2)O1	5	4	6	8	-18	-3	.	.	.
COc1ccccc1/C=C/C(=O)c1c2c(c(C)[nH]c1=O)CCCC2	-5	98*	-31	73*	54*	15	51*	63*	88*	Mdm2 MdmX conf=103*
CCOC1=C2CN(S(=O)(=O)c3ccc(C)cc3)[C@@H](c3cccc4ccccc34)C[C@H]2[C@H]2C(=O)N(c3ccccc3)C(=O)[C@H]2C1	16	8	-4	14	-19	.	.	.	.
Cc1ccc(S(C)(=O)=O)cc1C(=O)OCC(=O)N(Cc1ccccc1)Cc1ccccc1	4	38	15	24	1	8	.	.	.
CCOC(=O)C(=Cc1ccc(OCc2ccc([N+](=O)[O-])cc2)c(OC)c1)C(=O)OCC	-3	58*	84	93*	54*	-7	-253	98*	108*
O=C(Cn1ncc(Cl)c(Cl)c1=O)NC1CCCCC1	-20	100*	64	86*	68*	-50	27	19	102*	Mdm2 MdmX conf=103*
CCc1ccc(C2CC(c3ccccc3)Nc3nc(N)nn32)cc1 (stereo unspecified)	3	-1	2	5	7	-7	.	.	.
SMILES	KKLEB tox	Peg3 promoter	Shn3 3UTR inh	HIF-2a block	CF NFkB block	LMP1 NFkB inh	CF NFkB inh conf	HIF-2a inh conf	HIF-1a counter	others
COc1ccc2cc3c(N)nn(C(=O)c4ccc(Cl)c([N+](=O)[O-])c4)c3nc2c1	-7	-1	10	1	65*	19	39	.	.	Mdm2 MdmX conf=96*
COc1cccc(CNC(=O)c2cc3oc4ccccc4c3n2C)c1OC	-11	-6	-1	-18	4	11	.	.	.	Mdm2 MdmX conf=100*
CC(C)CN=C(NS(=O)(=O)c1ccccc1)C(Cl)(Cl)Cl	-23	99*	65	92*	88*	19	93*	93*	105*
COc1ccc(-c2[nH]ncc2-c2ccc3c(c2)OCCO3)c(O)c1	-16	27	11	25	89*	64*	102*	.	.	Mdm2 MdmX conf=96*
CN1CCN(c2ccc([N+](=O)[O-])cc2C(=O)N2CCOCC2)CC1	-9	8	-7	0	-4	-1	.	.	.
O=C(CCc1ccc(O)cc1)c1c(O)cc(O)cc1O	18	1	-15	-16	8	0	.	.	.
CS(=O)(=O)c1ccc(C(=O)OCC(=O)NCc2cccs2)cc1[N+](=O)[O-]	-33	108*	97*	83*	90*	-1	43*	24	4
Cc1ccc(NC(=S)N(CCCN2CCOCC2)Cc2cccnc2)cc1C	7	8	-1	3	26	5	.	.	.
C=C(C)[C@@H]1C2=CC(C(=O)OC)=C(C[C@H](C(=C)C)[C@H]3O[C@H]3C3=C[C@H]1OC3=O)O2	-37	103*	98*	88*	69*	.	-15	89*	106*
CC[n+]1c(C)sc2c(C)cc(C)cc21	3	-1	6	10	-13	-1	.	.	.
